The record followed here is PubChem BioAssay (Tox21).

SMILES strings stand for the structures. Results filed as inconclusive are left out. Values without a mark were called inactive. Calls of active or inactive are those of the source. Unless noted, calls come from the whole dose curve; as a rule, active = well fitted curve in the direction sought with a large enough effect in the repeat runs; inconclusive = weak or mixed curves; inactive = no such curve, though single readings can be large; an effect the other way counts as inactive or inconclusive.
% is set by controls: 0 for no effect and ±100 for the full control effect.

System in the first assay: not listed separately
In words: qHTS assay to identify small molecule antagonists of the thyroid receptor (TR) signaling pathway - cell viability counter screen (AID 743064). Note: nearly all actives have a fitted effect of over 50% in size. Note: potency is the fitted concentration of half-maximal effect. Particulars: GH3.TRE-Luc viability, CellTiter-Fluor, 24 h; series mostly up to 70.3 µM; activity change, negative = cytotoxic: at the top concentration. The procedure, abridged:
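GH3.TRE-Luc rat pituitary cells dosed after 4 hr plating, co-stimulated with T3 at 1 nM final, incubated 23.5 h at 37 C. Viability measured in the same wells by CellTiter-Fluor fluorescence after 30 min further at 37 C.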
For orientation: Quantitative high-throughput screening tests each substance at several concentrations.
Take `Cc1ccc(Nc2nccc(N(C)c3ccc4c(C)n(C)nc4c3)n2)cc1S(N)(=O)=O`: the “activity change, negative = cytotoxic” value is -12.7%.

For the compound `O=C1OCCN1/N=C/c1ccc([N+](=O)[O-])o1`, the “activity change, negative = cytotoxic” value is -17.1%.

For `O=C(CS)OCCOC(=O)CS`, the “activity change, negative = cytotoxic” value was -16.1%.

`Cc1ccccc1N1C(=O)c2cc(S(N)(=O)=O)c(Cl)cc2NC1C` (configuration not stated): the Potency entry is “inactive”.

As to `CC(CCc1ccc2c(c1)OCO2)NN` (configuration not stated), the “activity change, negative = cytotoxic” value is -7.69%.

As to `CCCCCC=CCC=CCCCCCCCC(=O)OCC`, the “activity change, negative = cytotoxic” value was 11.6%.

Consider `CC1=NN(c2ccc(C(=O)O)cc2)C(=O)C1`, for which the “activity change, negative = cytotoxic” value was 4.1%.

Turning to `O=C(N/N=C/c1ccc([N+](=O)[O-])o1)c1ccc(O)cc1`, the “activity change, negative = cytotoxic” value was -25.7% [at 32.5 µM].

`C[N+]1(C)CCC(=C(c2ccccc2)c2ccccc2)CC1`: the “activity change, negative = cytotoxic” value is 20.9% [at 32.5 µM].

Consider `CCCOc1ccc(S(=O)(=O)N2CCN(CC)CC2)cc1-c1nc2c(CC)n(Cc3ccccn3)nc2c(=O)[nH]1`, for which the “activity change, negative = cytotoxic” value was -12.1%.

Take `Nc1ccc(C(=O)OCCCOC(=O)c2ccc(N)cc2)cc1`: the “activity change, negative = cytotoxic” value was -1.76%.

As to `CO[C@@]12[C@H](COC(N)=O)C3=C(C(=O)C(C)=C(N)C3=O)N1C[C@@H]1N[C@@H]12`, the Potency was 2.37 µM (active).

Regarding `C=CC(=C)CCCC(C)(C)OC(C)=O`, the “activity change, negative = cytotoxic” value was 3.22%.

As for `CC1(C)O[C@@H]2C[C@H]3[C@@H]4CCC5=CC(=O)C=C[C@]5(C)[C@H]4[C@@H](O)C[C@]3(C)[C@]2(C(=O)CO)O1`, the “activity change, negative = cytotoxic” value is -23.1%.

As to `Cc1ccc(S(=O)(=O)NC2CCCCC2)cc1`, the “activity change, negative = cytotoxic” value is -20.6%.

Regarding `ON(Cc1ccccc1)Cc1ccccc1`, the “activity change, negative = cytotoxic” value is 1.51%.

In the case of `CC(=O)OCC(=O)[C@H]1CC[C@H]2[C@@H]3CCC4=CC(=O)CC[C@]4(C)[C@H]3CC[C@]12C`, the “activity change, negative = cytotoxic” value was 13.8%.

`COCCOC`: the “activity change, negative = cytotoxic” value is -0.141%.

Take `CC(C)(C)C(=O)O`: the “activity change, negative = cytotoxic” value was -0.518% [at 95 µM].

In the case of `Fc1c(F)c(F)c(Br)c(F)c1F`, the “activity change, negative = cytotoxic” value is -2.56%.

Turning to `CCC(C)=O`, the “activity change, negative = cytotoxic” value is 2.3%.

For the compound `CC1CC(=O)NN=C1c1ccc(NCC(C)(C)NCC(O)COc2cc(Cl)ccc2C#N)cc1` (configuration not stated), the “activity change, negative = cytotoxic” value is -10.7%.

For the compound `CC(N)CN` (configuration not stated), the “activity change, negative = cytotoxic” value was 0.55% [at 95 µM].

Consider `CCCCOC(=O)CCS`, for which the “activity change, negative = cytotoxic” value was 12.9%.

Consider `O=C(O)C(Cc1cc(I)c(O)c(I)c1)c1ccccc1` (configuration not stated), for which the “activity change, negative = cytotoxic” value was -1.79%.

System in a further assay: not listed separately
In words: qHTS assay to identify small molecule antagonists of the thyroid receptor (TR) signaling pathway (AID 743065). Note: nearly all actives have a fitted effect of over 55% in size. Note: potency is the fitted concentration of half-maximal effect. Particulars: GH3.TRE-Luc, T3-stimulated luciferase inhibition, 23.5 h; series mostly up to 70.3 µM; activity, negative = inhibition: at the top concentration. In a few lines: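 GH3.TRE-Luc rat pituitary cells carrying two TR response elements driving luciferase were plated for 4 h, given compound plus 1 nM T3 (final), and incubated 23.5 h at 37 C. ONE-Glo luminescence measured reporter inhibition; CellTiter-Fluor fluorescence tracked cytotoxicity.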
In the case of `Cc1ccc(Nc2nccc(N(C)c3ccc4c(C)n(C)nc4c3)n2)cc1S(N)(=O)=O`, the Potency was 6.68 µM (active).

In the case of `O=C1OCCN1/N=C/c1ccc([N+](=O)[O-])o1`, the “activity, negative = inhibition” value is 16.2%.

Regarding `CC(=N\O)/C(C)=N/O`, the “activity, negative = inhibition” value is 7.48%.

On to `Cc1ccccc1N1C(=O)c2cc(S(N)(=O)=O)c(Cl)cc2NC1C` (configuration not stated), for which the Potency entry was “inactive”.

As to `CC(CCc1ccc2c(c1)OCO2)NN` (configuration not stated), the “activity, negative = inhibition” value is 10.6%.

As for `CCCCCC=CCC=CCCCCCCCC(=O)OCC`, the “activity, negative = inhibition” value is 4.59%.

As for `CC1=NN(c2ccc(C(=O)O)cc2)C(=O)C1`, the “activity, negative = inhibition” value was 6.94%.

`C[N+]1(C)CCC(=C(c2ccccc2)c2ccccc2)CC1`: the “activity, negative = inhibition” value is 9.28% [at 32.5 µM].

Take `CO[C@@]12[C@H](COC(N)=O)C3=C(C(=O)C(C)=C(N)C3=O)N1C[C@@H]1N[C@@H]12`: the Potency was 1.33 µM (active).

Take `CC(=O)Nc1ccc(N)cc1`: the “activity, negative = inhibition” value was 47.5% [at 95 µM].

In the case of `C=CC(=C)CCCC(C)(C)OC(C)=O`, the “activity, negative = inhibition” value is -1.51%.

Regarding `c1ccc(COCc2ccccc2)cc1`, the “activity, negative = inhibition” value was 11.4% [at 95 µM].

For `ON(Cc1ccccc1)Cc1ccccc1`, the “activity, negative = inhibition” value is 10.3%.

With `CC(=O)OCC(=O)[C@H]1CC[C@H]2[C@@H]3CCC4=CC(=O)CC[C@]4(C)[C@H]3CC[C@]12C`, the Potency was 13.3 µM (active).

As for `CCCCCCCCCCCC[N+](C)(C)CCCS(=O)(=O)[O-]`, the Potency was 24.6 µM (active).

On to `COCCOC`, for which the “activity, negative = inhibition” value was 16.4%.

Regarding `CC(C)(C)C(=O)O`, the “activity, negative = inhibition” value was 14.2% [at 95 µM].

Consider `Fc1c(F)c(F)c(Br)c(F)c1F`, for which the “activity, negative = inhibition” value was 1.37%.

As for `CCC(C)=O`, the “activity, negative = inhibition” value was 3.41%.

Consider `CC1CC(=O)NN=C1c1ccc(NCC(C)(C)NCC(O)COc2cc(Cl)ccc2C#N)cc1` (configuration not stated), for which the “activity, negative = inhibition” value is -13.6%.

Consider `CC(N)CN` (configuration not stated), for which the “activity, negative = inhibition” value is 4.15% [at 95 µM].

As to `CCCCOC(=O)CCS`, the “activity, negative = inhibition” value was 14.9%.

In the case of `O=C(O)C(Cc1cc(I)c(O)c(I)c1)c1ccccc1` (configuration not stated), the “activity, negative = inhibition” value was 1.76%.

As for `CCCCC(=O)O[C@]1(C(=O)CO)CC[C@H]2[C@@H]3CCC4=CC(=O)CC[C@]4(C)[C@H]3[C@@H](O)C[C@@]21C`, the “activity, negative = inhibition” value was 0.0423%.

A further assay has as its system thyroid hormone receptor (rat, GH3 cells). Nature of the assay: qHTS assay to identify small molecule agonists of the thyroid receptor (TR) signaling pathway (AID 743066; calls by dose curve). To be noted: GH3.TRE-Luc cells, TR agonist luciferase, 24 h; series mostly up to 83.9 µM; activation: at the top concentration.
Turning to `Cc1ccc(Nc2nccc(N(C)c3ccc4c(C)n(C)nc4c3)n2)cc1S(N)(=O)=O`, the “activation” value is -2.12%.

As for `O=C1OCCN1/N=C/c1ccc([N+](=O)[O-])o1`, the “activation” value is 0.507%.

In the case of `CC(=N\O)/C(C)=N/O`, the “activation” value is -0.927%.

Consider `O=C(CS)OCCOC(=O)CS`, for which the “activation” value was -0.16%.

Regarding `Cc1ccccc1N1C(=O)c2cc(S(N)(=O)=O)c(Cl)cc2NC1C` (configuration not stated), the outcome was inactive.

`O=C(Nc1ccccc1)Nc1ccccc1`: the “activation” value is 0.054% [at 95.2 µM].

Regarding `CC(CCc1ccc2c(c1)OCO2)NN` (configuration not stated), the “activation” value is 0.39%.

In the case of `CCCCCC=CCC=CCCCCCCCC(=O)OCC`, the “activation” value was 0.111%.

For `O=C(O)c1snc(Cl)c1Cl`, the “activation” value is 0.913%.

As to `O=C(N/N=C/c1ccc([N+](=O)[O-])o1)c1ccc(O)cc1`, the “activation” value is 0.0844% [at 39.4 µM].

Take `C[N+]1(C)CCC(=C(c2ccccc2)c2ccccc2)CC1`: the “activation” value is 0.222% [at 39.4 µM].

On to `CCCOc1ccc(S(=O)(=O)N2CCN(CC)CC2)cc1-c1nc2c(CC)n(Cc3ccccn3)nc2c(=O)[nH]1`, for which the “activation” value is -5.56%.

Regarding `Nc1ccc(C(=O)OCCCOC(=O)c2ccc(N)cc2)cc1`, the “activation” value is -5.37%.

For `CC(=O)Nc1ccc(N)cc1`, the “activation” value was 7.59% [at 95.2 µM].

Take `C=CC(=C)CCCC(C)(C)OC(C)=O`: the “activation” value is -0.145%.

`C[C@@H]1C[C@H]2[C@@H]3CCC4=CC(=O)C=C[C@]4(C)[C@@]3(F)[C@@H](O)C[C@]2(C)[C@@]1(O)C(=O)CO`: the “activation” value is -2.27% [at 95.2 µM].

With `c1ccc(COCc2ccccc2)cc1`, the “activation” value is -1% [at 95.2 µM].

Take `CC1(C)O[C@@H]2C[C@H]3[C@@H]4CCC5=CC(=O)C=C[C@]5(C)[C@H]4[C@@H](O)C[C@]3(C)[C@]2(C(=O)CO)O1`: the “activation” value was 0.339%.

Turning to `CC(C)C(OC(=O)c1ccccc1)C(C)(C)COC(=O)c1ccccc1` (configuration not stated), the “activation” value was -8.15%.

With `Cc1ccc(S(=O)(=O)NC2CCCCC2)cc1`, the “activation” value was -3.56%.

For the compound `ON(Cc1ccccc1)Cc1ccccc1`, the “activation” value was 0.703%.

In the case of `CC(=O)OCC(=O)[C@H]1CC[C@H]2[C@@H]3CCC4=CC(=O)CC[C@]4(C)[C@H]3CC[C@]12C`, the “activation” value was -5.25%.

As to `CCCCCCCCCCCC[N+](C)(C)CCCS(=O)(=O)[O-]`, the “activation” value is -6.43% [at 95.2 µM].

With `COCCOC`, the “activation” value was 0.643%.

Take `CC(C)(C)C(=O)O`: the “activation” value is 4.25% [at 95.2 µM].

In the case of `Fc1c(F)c(F)c(Br)c(F)c1F`, the “activation” value is 0.258%.

With `CCC(C)=O`, the “activation” value is 0.463%.

Regarding `CC1CC(=O)NN=C1c1ccc(NCC(C)(C)NCC(O)COc2cc(Cl)ccc2C#N)cc1` (configuration not stated), the “activation” value was -2.9%.

Turning to `CC(N)CN` (configuration not stated), the “activation” value is -0.403% [at 95.2 µM].

Consider `CC[C@@H]([C@H](C)O)n1ncn(-c2ccc(N3CCN(c4ccc(OC[C@@H]5CO[C@@](Cn6cncn6)(c6ccc(F)cc6F)C5)cc4)CC3)cc2)c1=O`, for which the “activation” value was -4.95%.

Consider `Cc1cc(S(=O)(=O)O)ccc1N=Nc1c(O)ccc2ccccc12`, for which the “activation” value was -3.43%.

Regarding `O=C(O)C(Cc1cc(I)c(O)c(I)c1)c1ccccc1` (configuration not stated), the “activation” value is -1.38%.

`CCCCC(=O)O[C@]1(C(=O)CO)CC[C@H]2[C@@H]3CCC4=CC(=O)CC[C@]4(C)[C@H]3[C@@H](O)C[C@@]21C`: the “activation” value was -4.03%.
